Screening results: PubChem, Broad Institute
Tg IFNy HTS: inhibitors of Toxoplasma gondii growth with IFN-gamma. Toxoplasma gondii growth in IFN-gamma-treated host cells; active compounds read low. 69,000 compounds, 3.8% hits. activity change, negative = inhibition, % (test concentration not listed). AID 1259416; in the data active means activity change below about -70%, passing the limit was not always enough;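 further: host cells are HeLa cells infected with Toxoplasma gondii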
An asterisk follows results filed as active; i = inactive. Only a selection was taken, and hits are over-represented in it overall.

SMILES | Tg IFNy HTS
CCn1c(=O)c(C(=O)NCCN2CCOCC2)c(O)c2ccccc21 | 0
Clc1ccc2nc3c(c(-c4ccccc4)c2c1)CCCCCCCCCC3 | 31
Cc1csc(-c2sc3ccccc3c2O)n1 | -28
COc1ccc(-c2cc(C(=O)N3C[C@H]4CC[C@](O)(c5cccc(OC)c5)[C@H]4C3)no2)cc1 | -54
CCCN(CCC)S(=O)(=O)c1ccc(C(=O)O)cc1 | 17
CCS(=O)(=O)N1CCC2(CC1)OC(=O)C(C)=C2C(=O)Nc1cc(C)ccc1C | 42
CCn1cnc(NC(=O)N(C)Cc2cccc3ncccc23)n1 | -1
Nc1ccc(OCCN2CCCCCC2)cc1 | 10
CN(CCc1ccccn1)c1ncccc1CNc1ncccc1C(F)(F)F | -4
CCc1ccc(NC(=O)N2CC[C@@H]3Oc4ccccc4S(=O)(=O)N(C)[C@@H]3CC2)cc1 | 2
CN(C)CCOCc1nnn2c1CN(C(=O)c1cccs1)CCC2 | 26
O=c1[nH]nc(C(O)c2ccccc2)n1Cc1cccs1 (stereo unspecified) | -7
CCOC(=O)Nc1ccc(NC(C)=O)cc1 | 10
CC(C)N(Cc1ccccc1)C(=O)c1cc2cccnc2n(Cc2ccc(F)cc2)c1=O | -96*
O=C(Cc1ccccc1)Nc1cccc(NC(=O)c2ccnnc2)c1 | 6
O=C1CCC(CC(=O)N2Cc3cnn(Cc4ccc(F)cc4)c3C2)N1 (stereo unspecified) | -2
Cc1ccccc1-c1nc(CN2CCN(C(=O)Nc3cccc(C)c3C)CC2)c(C)o1 | 2
C=CCn1c2c(ccc1=O)CCN(Cc1ccc(OC)cc1)CC2 | 0
CCOC(=O)c1cc(C(N)=S)c(C)nc1C(F)(F)F | -79*
CCOc1c(N2CCSCC2)c(=O)c1=O | 11
COCCN1C(=O)CCc2cc(NC(=O)C3CCC3)ccc21 | 31
CCc1ccn2cc(-c3cc(-c4ccccc4)no3)nc2c1 | -81*
COc1ccccc1CN1[C@@H]2CN(C(=O)C3CCOCC3)c3ccccc3[C@@H]2[C@@H]1CO | -20
CC(C)CN1C(=O)CCc2cc(NS(=O)(=O)c3cccs3)ccc21 | -44
Cc1cccc(-n2ncc3c(NCCCn4ccnc4)ncnc32)c1 | 58
SMILES | Tg IFNy HTS
O=c1cc(-c2ccc(O)cc2)oc2cc(O)cc(O)c12 | 53
O=C(Cn1ncc2c(N3CCN(c4ccccn4)CC3)ncnc21)NCc1ccccc1Cl | -92*
CCCc1cc(C(=O)N(C)Cc2cc(N(C)C)nc(C3CCCNC3)n2)no1 (stereo unspecified) | -25
Fc1ccc(OCCN2CCCCC2CCN2CCOCC2)cc1 (stereo unspecified) | 20
Cc1cc(NC(=O)CN2CCCC(c3ccc(C(=O)N4CCCC4)cn3)C2)no1 (stereo unspecified) | 19
Cc1ccc(C2(O)CCN(C(=O)Cc3ccccc3C)CC2)nc1 | -2
Cc1ccc2nc(C(NC(=O)c3ccncc3)C(C)C)[nH]c2c1 (stereo unspecified) | -25
CC(C)c1cc(C2CCN(C(=O)c3c4c(nn3C)CCCC4)CC2)[nH]n1 | -8
Cc1cccc(N2CCN(C(c3ccccc3)c3nnnn3Cc3ccco3)CC2)c1C (stereo unspecified) | -13
Cc1ccc(NC(=O)c2ccc3ccc(N4CCN(C)CC4)n3c2)cc1C | -73*
COCC1CC2(CCN(Cc3ccc4ccccc4n3)CC2)CO1 (stereo unspecified) | -30
Cc1ccc(NC(=O)c2nnn(Cc3nc(-c4cccc(Cl)c4)oc3C)c2C)c(Br)c1 | 134
COc1ccccc1C(=O)NCCc1sc(-c2ccc(Cl)cc2)nc1C | -107*
O=C(c1ccccn1)N1CC[C@@H]2[C@H]1c1cc(Br)ccc1N[C@@H]2CO | 19
CN(C)c1ccc(CNC(=O)Cn2ncc3c(N4CCCCC4)ncnc32)cc1 | 31
Brc1ccc2[nH]c3c(c2c1)CCCC3NCc1ccccc1 (stereo unspecified) | -98*
OC(CCCN1CCCCC1)(c1ccccc1)c1ccccc1 | 0
CCc1nc(CN(C)C(=O)C2(Oc3ccc(C)cc3)CCNCC2)no1 | 57
CC(C)n1cc(C(=O)N2CCOC(c3ccc(Cl)cc3)C2)cn1 (stereo unspecified) | 8
Cc1nc2c(c(NC3CC3)n1)CCN(Cc1cnn(C)c1)CC2 | -52
Cn1cc(CN2CC[C@@H]3OCCN(C(=O)c4ccncc4)[C@@H]3C2)cn1 | 6
COc1ccc(C)cc1NC(=O)Cn1ncc2c(N3CCCCCC3)ncnc21 | -91*
O=C(Oc1ccc(Cl)cc1)c1cscc1Sc1ccc(Cl)cc1 | -101*
CN(C)C(C(=O)N1CCc2c(nc[nH]c2=O)C1)c1ccc2c(c1)OCO2 (stereo unspecified) | -2
CC(C)(C#N)c1ccc(N2C(=O)OCc3cnc4ccc(-c5cnc6ccccc6c5)cc4c32)cc1 | -85*
SMILES | Tg IFNy HTS
CCCCc1oc2ccccc2c1C(=O)c1cc(I)c(OCCN(CC)CC)c(I)c1 | -81*
COc1ccc(-c2cc(C)nc(C3CCNCC3)n2)cc1 | -40
CC1CCN(c2ncnc3c2cnn3CC(=O)Nc2ccc3c(c2)OCCO3)CC1 | 160
O=C(c1ccco1)N1CCc2c([nH]c3ccccc23)C1c1ccc(Cl)cc1 (stereo unspecified) | -88*
Cc1ccc2nc(CN(C)Cc3ccccc3C(=O)O)[nH]c2c1 | 5
CCN1CCOCC2(CCCN(C(=O)Cc3cccs3)C2)C1 (stereo unspecified) | 10
COc1ccc(-c2nc(C)c(-c3ccc(SCc4ccc(C)cc4)nn3)s2)cc1 | 1
Cc1ccc(S(=O)(=O)N2[C@@H]3CNC[C@H]2C3c2ccc(/C=C/c3ccccc3)cc2)cc1 (stereo partly specified) | -44
Cc1oc(-c2ccc(C(=O)NCCc3ccccc3)cc2)nc1CN1CCN(c2ccccc2)CC1 | -59
CSCCCN1CCN(Cc2ccccc2C)CC1 | -3
CCOc1ccc(-c2nc3c(s2)CN(C(=O)Nc2ccc(C)cc2)CC3)cc1 | -66
COc1ccc(-c2ncnc3c2c(C(=O)N2CCCC2)c2ccccn23)cc1 | -50
CCS(=O)(=O)N1CCC2(CC1)OC(=O)C(C)=C2C(=O)N1CCN(c2cccc(Cl)c2)CC1 | 43
Cc1ccc(S(=O)(=O)N2CCC3(CC2)CN(c2ccccc2)C3=O)cc1 | 86
COc1ccc(CN2C(=O)N(CC(C)C)C3(CCN(Cc4cc5ccccc5o4)CC3)C2=O)cc1 | -4
CC(C)C[C@H](NC(=O)[C@@H](O)[C@H](N)Cc1ccccc1)C(=O)O | 10
CN(C)C(=O)c1ccc2c(c1)N(C)C(CC(=O)NCCCc1cccnc1)CO2 (stereo unspecified) | 1
COc1cc(CCC(=O)N2CCC(c3nnsc3S(C)(=O)=O)CC2)ccc1C | 4
O=C(NCCc1csc(-c2ccc(F)cc2)n1)C(=O)Nc1cccc([N+](=O)[O-])c1 | 93
Cc1ccccc1-c1ccc2c(c1)O[C@@H](CN(C)C(=O)Nc1ccc(C(F)(F)F)cc1)[C@@H](C)CN([C@H](C)CO)S2(=O)=O | 66
O=C(Nc1ccc(Cl)cc1)C1Cn2ccnc2C2(CCN(C(=O)c3ccno3)CC2)O1 (stereo unspecified) | 0
NC(=O)c1cc(-c2ccccc2)sc1NC(=O)c1cccs1 | -83*
Cc1ccc(CNc2cccc(C(=O)N(C)CCC3CCOCC3)c2)cc1 | -25
CC(C)CCN1C[C@@H]2CCN(C(=O)c3ccccn3)CC[C@H]2S1(=O)=O | -35
